According to PubChem BioAssay:
The source made the active and inactive calls.

test system: not listed separately; test: forskolin-driven CRE-LacZ activity in PC12 – cell-based, CRE-LacZ reporter, forskolin-stimulated, primary screen (AID 1146); details: luminescence, 4.5 h, higher = more signal, called active from +8 up or from −8 down;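 also: PC12 cells with 6xCRE LacZ reporter stimulated by forskolin 10 µM; beta-galactosidase reporter signal reflecting CREB driven transcription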

SMILES | z-score
C=C(CCCC)/C(=C/C[C@@H](OC(C)=O)c1ccc(OCCO)cc1)c1cc(C(=O)OC)ccc1OC | 0.574 (inactive)
C=CCNC(=O)[C@H]1[C@@H]2C(=O)O[C@@H](c3ccccc3)[C@@H](c3ccccc3)N2[C@@H](c2ccc(OCCO)cc2)[C@]12C(=O)Nc1ccc(C#Cc3ccc(OC)cc3)cc12 | 0.237 (inactive)
CC(C)N1C(=O)[C@@]2(Cc3ccccc31)c1ccccc1C(=O)N(Cc1ccccc1C(F)(F)F)[C@H]2c1ccc(CO)cc1 | 0.176 (inactive)
COC(=O)c1ccc(OC)c(/C=C\CC(OC(=O)c2ccncc2)c2ccccc2)c1 (centres undefined) | -1.88 (inactive)
O=C(NC1CC1)[C@@H]1c2ccccc2C(=O)N(C2CCCCC2)[C@H]1c1ccc(CO)cc1 | -0.592 (inactive)

biological target: Streptavidin (Streptomyces avidinii) (UniProt P22629); test: compounds binding control protein streptavidin – biophysical, small-molecule microarray, 635/667 nm fluorescence, artefact control for SMM compound annotation, primary screen (AID 1147); details: higher = more signal;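 also: signal reflects streptavidin binding to arrayed compounds as a control protein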
Sequence (P22629 whole entry, looked up): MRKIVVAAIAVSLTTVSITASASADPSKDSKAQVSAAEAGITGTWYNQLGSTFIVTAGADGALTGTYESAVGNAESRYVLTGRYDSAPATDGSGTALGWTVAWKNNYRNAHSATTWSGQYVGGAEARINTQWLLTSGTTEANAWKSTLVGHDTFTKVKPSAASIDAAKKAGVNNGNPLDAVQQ

SMILES | composite z-score
COC(=O)C(CC#Cc1ccc2c(c1)[C@]1(C(=O)N2)[C@H](c2ccc(OCCO)cc2)N2[C@H](c3ccccc3)[C@H](c3ccccc3)OC(=O)[C@H]2[C@@H]1C(N)=O)C(=O)OC | 1.42
COC(=O)C(CC#Cc1ccc2c(c1)[C@]1(C(=O)N2)[C@H](c2ccccc2OCCO)N2[C@H](c3ccccc3)[C@H](c3ccccc3)OC(=O)[C@H]2[C@@H]1C(=O)N1CCN(c2ncccn2)CC1)C(=O)OC | 1.06
COC(=O)Cn1c(C(=O)N(C)C)cc2c1C[C@H]1CN(C(=O)c3ccccc3)[C@@](Cc3ccccc3)(C(=O)OC)[C@@H]21 | 0.822
COC(=O)[C@@]1(Cc2ccc(OC)cc2)[C@@H]2[C@@H](CC(=O)[C@H]2CC(=O)C(=O)N(C)C)CN1C(=O)c1ccccc1 | 1.79
COC(=O)[C@@]1(Cc2ccccc2)[C@H]2c3cc(C(=O)N(C)C)n(Cc4nc5ccccc5[nH]4)c3C[C@H]2CN1C(=O)c1ccccc1 | 1.26
COCCOC(=O)N1C(=O)[C@@]2(c3cc(C#CCCO)ccc31)[C@H](C(=O)N1CCN(c3ncccn3)CC1)[C@H]1C(=O)O[C@H](c3ccccc3)[C@H](c3ccccc3)N1[C@@H]2c1ccc(OCCO)cc1 | 1.26
C=C(CCCC)/C(=C/C[C@@H](OC(C)=O)c1cccc(OCCO)c1)c1cc(C(=O)OC)ccc1OC | -0.697
C=CCOC(=O)[C@H]1[C@@H]2C(=O)O[C@@H](c3ccccc3)[C@@H](c3ccccc3)N2[C@@H](c2ccc(OCCOC(=O)[C@H]3C[C@H]4C(=O)NCC(=O)N4[C@H]3c3cccc(OCCO)c3)cc2)[C@]12C(=O)Nc1ccc(I)cc12 | 0.0708
CCOC(=O)C=C1C[C@@H](c2cccc([N+](=O)[O-])c2)O[C@@H](c2cccc([N+](=O)[O-])c2)O1 | 0.865
COc1ccc(C#Cc2ccc3c(c2)[C@]2(C(=O)N3)[C@H](c3ccccc3OCCO)N3[C@H](c4ccccc4)[C@H](c4ccccc4)OC(=O)[C@H]3[C@@H]2C(=O)NC[C@H](O)c2ccccc2)cc1 | 0.448
C=CC[C@H](O)c1ccc(O)c2ccccc12 | 0.881
Cc1ccc(S[C@]2(C(=O)NCCN3CCOCC3)CC(=O)N(C(C)C)[C@@H]2c2ccc(CO)cc2I)cc1 | -0.676
CN(C)C(=O)[C@]1(CCS(=O)(=O)c2ccccc2)N=C(c2ccc(OCCCO)cc2)O[C@@H]1c1ccccc1CN=[N+]=[N-] | 1.54
C[C@H]1C2[C@H](Cc3ccccc3)NC(=O)[C@]23C(=O)N[C@@H](Cc2ccccc2)C(=O)N2CCC[C@H]2C(=O)NC/C=C/CC/C=C/C3[C@@H]2O[C@]12C (some centres undefined) | -0.423
C=CCN1C(=O)[C@]2(O[C@H](CCO)[C@@H]([Si](C)(C)c3ccc(OC)cc3)[C@@H]2C)c2cc(N3C(=O)c4ccccc4Oc4ccccc43)ccc21 | 0.763
CO[C@H]1O[C@H](CO)[C@@H](OC(=O)Nc2ccccc2)[C@@H]2OC(=O)[C@@H](Cc3ccccc3)C/C=C/C[C@H](Cc3ccccc3)C(=O)O[C@@H]12 | -0.304
COC(=O)[C@@]1(Cc2ccc(OC)cc2)[C@H]2c3cc(C(=O)N(C)C)n(Cc4c(CO)[nH]cc(C)c4=O)c3C[C@H]2CN1C(=O)c1ccccc1 | 0.27
COc1cccc(C)c1NC(=O)O[C@H]1[C@H](OC(=O)Nc2ccccc2-c2ccccc2)[C@@H](OC(=O)Nc2ccccc2-c2ccccc2)[C@@H](OC)O[C@@H]1CO | 1
CCCNC(=O)[C@@]1(Sc2ccc(C)cc2)CC(=O)N(Cc2cc(C(F)(F)F)cc(C(F)(F)F)c2)[C@@H]1c1ccc(CO)cc1 | -1.08
